What all share (test): protein-binding microarray (PBM); PBM: ~300 nM protein, 6 mM HEPES pH 7.8, 80 mM KCl, 0.5 mM EDTA, 0.5 mM EGTA, 6% glycerol, 35 ng/ul poly-dIdC, 1% milk, 1 h, room temperature; Ap Aiptasia and Nv Nematostella (sea anemones) / Co Capsaspora / Aq Amphimedon (sponge) / Dm Drosophila / Hu human; RHD is the Rel homology domain; high values mean tight binding
Holding throughout (conditions): dsDNA, one strand shown

One assay concerns the target T1, GST-Ap-NF-kB RHD (Exaiptasia pallida (Aiptasia), UniProt A0A913YAJ5 2-422).
T1 sequence: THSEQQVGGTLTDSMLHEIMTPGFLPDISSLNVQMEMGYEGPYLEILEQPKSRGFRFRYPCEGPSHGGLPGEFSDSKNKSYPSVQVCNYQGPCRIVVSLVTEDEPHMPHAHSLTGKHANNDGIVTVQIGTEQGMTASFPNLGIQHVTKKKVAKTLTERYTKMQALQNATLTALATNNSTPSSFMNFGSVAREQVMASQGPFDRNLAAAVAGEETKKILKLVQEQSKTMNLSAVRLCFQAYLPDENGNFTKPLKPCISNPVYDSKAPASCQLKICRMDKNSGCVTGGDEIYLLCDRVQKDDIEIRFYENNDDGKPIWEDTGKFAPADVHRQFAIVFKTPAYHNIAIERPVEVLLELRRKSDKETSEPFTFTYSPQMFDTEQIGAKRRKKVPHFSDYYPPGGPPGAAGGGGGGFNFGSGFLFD

The target in assay [1] is T2, GST-Nv-NF-kB (Cys allele) (Nematostella vectensis, UniProt E5G601 2-411).
T2 sequence: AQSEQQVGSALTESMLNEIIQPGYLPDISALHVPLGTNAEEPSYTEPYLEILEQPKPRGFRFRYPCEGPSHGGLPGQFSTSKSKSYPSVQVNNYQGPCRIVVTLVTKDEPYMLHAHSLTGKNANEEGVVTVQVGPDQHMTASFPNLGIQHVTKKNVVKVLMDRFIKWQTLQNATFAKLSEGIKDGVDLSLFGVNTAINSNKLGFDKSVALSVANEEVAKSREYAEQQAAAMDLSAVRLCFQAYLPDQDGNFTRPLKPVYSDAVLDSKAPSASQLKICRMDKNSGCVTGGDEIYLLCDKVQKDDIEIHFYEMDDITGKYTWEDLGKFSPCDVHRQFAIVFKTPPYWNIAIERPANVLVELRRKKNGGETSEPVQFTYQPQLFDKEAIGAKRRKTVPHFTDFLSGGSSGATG

The target of the next assay is T3, GST-Co-NF-kB (Capsaspora owczarzaki, UniProt F1ARL5 200-546).
T3 sequence: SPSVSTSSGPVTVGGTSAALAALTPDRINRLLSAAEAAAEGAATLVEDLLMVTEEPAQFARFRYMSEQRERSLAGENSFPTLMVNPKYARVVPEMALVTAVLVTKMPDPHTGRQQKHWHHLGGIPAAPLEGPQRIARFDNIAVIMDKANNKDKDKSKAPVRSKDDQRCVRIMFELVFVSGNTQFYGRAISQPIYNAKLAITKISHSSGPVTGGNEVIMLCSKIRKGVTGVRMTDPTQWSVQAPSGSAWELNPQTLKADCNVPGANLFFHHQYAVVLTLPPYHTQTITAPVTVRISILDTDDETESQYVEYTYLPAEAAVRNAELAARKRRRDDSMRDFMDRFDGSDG

In the next assay the target is T4, GST-Dm-Relish (Drosophila melanogaster, UniProt Q94527 99-473).
T4 sequence: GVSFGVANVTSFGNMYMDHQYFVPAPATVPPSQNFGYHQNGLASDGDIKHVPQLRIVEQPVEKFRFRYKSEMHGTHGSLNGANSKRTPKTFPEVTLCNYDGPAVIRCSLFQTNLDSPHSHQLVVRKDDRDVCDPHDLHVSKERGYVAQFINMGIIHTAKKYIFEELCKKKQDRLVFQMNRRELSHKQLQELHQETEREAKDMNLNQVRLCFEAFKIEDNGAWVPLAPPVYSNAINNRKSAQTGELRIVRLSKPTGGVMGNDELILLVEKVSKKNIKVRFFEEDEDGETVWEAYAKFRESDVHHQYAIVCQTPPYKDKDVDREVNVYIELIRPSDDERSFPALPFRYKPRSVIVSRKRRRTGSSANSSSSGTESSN

The next assay deals with T5, GST-Aq-NF-kB (Amphimedon queenslandica, UniProt A9Y5G7 2-389).
T5 sequence: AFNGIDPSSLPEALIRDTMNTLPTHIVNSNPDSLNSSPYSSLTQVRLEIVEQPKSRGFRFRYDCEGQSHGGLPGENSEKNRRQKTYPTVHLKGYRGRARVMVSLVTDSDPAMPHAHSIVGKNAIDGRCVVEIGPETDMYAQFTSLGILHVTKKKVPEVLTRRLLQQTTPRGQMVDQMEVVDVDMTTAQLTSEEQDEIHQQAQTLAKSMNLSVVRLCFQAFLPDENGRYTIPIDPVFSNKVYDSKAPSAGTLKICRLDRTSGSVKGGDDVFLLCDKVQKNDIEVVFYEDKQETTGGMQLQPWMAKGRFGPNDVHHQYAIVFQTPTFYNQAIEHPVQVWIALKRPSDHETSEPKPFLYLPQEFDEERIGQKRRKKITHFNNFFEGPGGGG

On to “CCGATTAACATCAGAATATCCCATGATGTTAATCGGGTCTTGATTCGCTTGACGCTGCTG”, for which the binding signal amounted to 2.05 z-score with GST-Ap-NF-kB RHD; 1.17 z-score in assay [1]; 1.46 z-score with GST-Co-NF-kB; 1.8 z-score in the assay with GST-Dm-Relish; 1.86 z-score with GST-Aq-NF-kB.
For “CCGATTAACATCACGGGAAACCCTGATGTTAATCGGGTCTTGATTCGCTTGACGCTGCTG”, in that order: 4.31 z-score, 4.16 z-score, 3.68 z-score, 7.56 z-score and 5.65 z-score.
For “CCGATTAACATCAGAATTCCCGCTGATGTTAATCGGGTCTTGATTCGCTTGACGCTGCTG”, in that order: 3.59 z-score, 4.74 z-score, 3.87 z-score, 3.89 z-score and 3.98 z-score.
For “CCGATTAACATCAGGGGGTAGAATGATGTTAATCGGGTCTTGATTCGCTTGACGCTGCTG”, in that order: 4.45 z-score, 2.63 z-score, 7.1 z-score, 2.13 z-score and 3.38 z-score.
Consider “CCGATTAACATCAGGGGCGGGAATGATGTTAATCGGGTCTTGATTCGCTTGACGCTGCTG”, for which the binding signal is 2.87 z-score in the assay with GST-Ap-NF-kB RHD; 3.85 z-score in assay [1]; 3.85 z-score in the assay with GST-Co-NF-kB; 2.49 z-score with GST-Dm-Relish; 4.18 z-score with GST-Aq-NF-kB.
With “CCGATTAACATCAGGGGTTTCCATGATGTTAATCGGGTCTTGATTCGCTTGACGCTGCTG”, the binding signal with GST-Ap-NF-kB RHD turned out to be 5.75 z-score; in assay [1], 5.04 z-score; with GST-Co-NF-kB, 1.21 z-score; in the assay with GST-Dm-Relish, 8.15 z-score; with GST-Aq-NF-kB, 5.61 z-score.
Regarding “CCGATTAACATCAGGGGTATAACTGATGTTAATCGGGTCTTGATTCGCTTGACGCTGCTG”, the binding signal in the assay with GST-Ap-NF-kB RHD worked out at 1.94 z-score; in assay [1], 1.77 z-score; with GST-Co-NF-kB, 3.43 z-score; with GST-Dm-Relish it was 1.06 z-score; with GST-Aq-NF-kB, 2.25 z-score.
For “CCGATTAACATCAGGGGAGAACCTGATGTTAATCGGGTCTTGATTCGCTTGACGCTGCTG”, in that order: 6.35 z-score, 4.58 z-score, 5.4 z-score, 5.43 z-score and 5.51 z-score.
For “CCGATTAACATCAAGGATTTCCCTGATGTTAATCGGGTCTTGATTCGCTTGACGCTGCTG”, in that order: 4.49 z-score, 6.09 z-score, 3.24 z-score, 6.12 z-score and 6.2 z-score.
In the case of “CCGATTAACATCAGGGGGAGTGATGATGTTAATCGGGTCTTGATTCGCTTGACGCTGCTG”, the binding signal with GST-Ap-NF-kB RHD came to 5.05 z-score; in assay [1], 3.63 z-score; in the assay with GST-Co-NF-kB, 3.71 z-score; with GST-Dm-Relish, 1.66 z-score; in the assay with GST-Aq-NF-kB, 3.44 z-score.
For “CCGATTAACATCAGGCTTCCCCCTGATGTTAATCGGGTCTTGATTCGCTTGACGCTGCTG”, in that order: 5.74 z-score, 5.65 z-score, 6.8 z-score, 6.44 z-score and 5.57 z-score.
For “CCGATTAACATCAAGGGGAGTCCTGATGTTAATCGGGTCTTGATTCGCTTGACGCTGCTG”, in that order: 6.71 z-score, 4.83 z-score, 2.5 z-score, 8.01 z-score and 5.29 z-score.
For “CCGATTAACATCAAATAGGGAATTGATGTTAATCGGGTCTTGATTCGCTTGACGCTGCTG”, in that order: 2.29 z-score, 5.11 z-score, 1.54 z-score, 1.32 z-score and 3.5 z-score.
As to “CCGATTAACATCAAGAATTCCCATGATGTTAATCGGGTCTTGATTCGCTTGACGCTGCTG”, the binding signal stood at 4.1 z-score in the assay with GST-Ap-NF-kB RHD; 5.41 z-score in assay [1]; 3.48 z-score with GST-Co-NF-kB; 4.5 z-score in the assay with GST-Dm-Relish; 4.33 z-score in the assay with GST-Aq-NF-kB.
On to “CCGATTAACATCAAACACTCCCCTGATGTTAATCGGGTCTTGATTCGCTTGACGCTGCTG”, for which the binding signal was found to be 4.43 z-score with GST-Ap-NF-kB RHD; 3.84 z-score in assay [1]; 3.52 z-score in the assay with GST-Co-NF-kB; 1.65 z-score with GST-Dm-Relish; 4.61 z-score with GST-Aq-NF-kB.
As to “CCGATTAACATCAGGGGGGGACCTGATGTTAATCGGGTCTTGATTCGCTTGACGCTGCTG”, the binding signal in the assay with GST-Ap-NF-kB RHD is 7.43 z-score; in assay [1] it was 4.15 z-score; in the assay with GST-Co-NF-kB, 5.99 z-score; with GST-Dm-Relish it was 4.96 z-score; with GST-Aq-NF-kB it was 5.51 z-score.
For “CCGATTAACATCACGTATTTCCCTGATGTTAATCGGGTCTTGATTCGCTTGACGCTGCTG”, in that order: 3.32 z-score, 4.03 z-score, 3.79 z-score, 4.26 z-score and 3.99 z-score.
For “CCGATTAACATCAGGGGGTGATATGATGTTAATCGGGTCTTGATTCGCTTGACGCTGCTG”, in that order: 3.88 z-score, 3.66 z-score, 4.73 z-score, 2.63 z-score and 4.56 z-score.
For “CCGATTAACATCAGGACTGTCCCTGATGTTAATCGGGTCTTGATTCGCTTGACGCTGCTG”, in that order: 4.85 z-score, 5.38 z-score, 1.21 z-score, 3.04 z-score and 7.35 z-score.
“CCGATTAACATCAGGGTAAAACCTGATGTTAATCGGGTCTTGATTCGCTTGACGCTGCTG”: the binding signal in the assay with GST-Ap-NF-kB RHD is 1.98 z-score; in assay [1], 3.16 z-score; with GST-Co-NF-kB, 1.9 z-score; with GST-Dm-Relish, 3.45 z-score; with GST-Aq-NF-kB, 6.02 z-score.
For “CCGATTAACATCAGGGAATTCGATGATGTTAATCGGGTCTTGATTCGCTTGACGCTGCTG”, in that order: 3.01 z-score, 3.99 z-score, 2.25 z-score, 1.66 z-score and 3.01 z-score.
For “CCGATTAACATCACCCCAGCCCCTGATGTTAATCGGGTCTTGATTCGCTTGACGCTGCTG”, in that order: 3.28 z-score, 1.93 z-score, 2.88 z-score, 2.39 z-score and 2.91 z-score.
For “CCGATTAACATCAAATATACCCATGATGTTAATCGGGTCTTGATTCGCTTGACGCTGCTG”, in that order: 2.13 z-score, 2.41 z-score, 1.8 z-score, 2.31 z-score and 2.52 z-score.
Turning to “CCGATTAACATCAGGGATTTCTATGATGTTAATCGGGTCTTGATTCGCTTGACGCTGCTG”, the binding signal with GST-Ap-NF-kB RHD came out at 4.28 z-score; in assay [1] it was 4.04 z-score; with GST-Co-NF-kB, 1.22 z-score; with GST-Dm-Relish, 5.1 z-score; in the assay with GST-Aq-NF-kB it was 4 z-score.
Regarding “CCGATTAACATCAAACAATTCCCTGATGTTAATCGGGTCTTGATTCGCTTGACGCTGCTG”, the binding signal was 3.25 z-score in the assay with GST-Ap-NF-kB RHD; 5.26 z-score in assay [1]; 3.45 z-score with GST-Co-NF-kB; 1.6 z-score in the assay with GST-Dm-Relish; 4.85 z-score with GST-Aq-NF-kB.
“CCGATTAACATCAAGCGTTCCCCTGATGTTAATCGGGTCTTGATTCGCTTGACGCTGCTG”: the binding signal with GST-Ap-NF-kB RHD worked out at 5.35 z-score; in assay [1] it was 5.36 z-score; with GST-Co-NF-kB it was 4.53 z-score; with GST-Dm-Relish it was 3.82 z-score; in the assay with GST-Aq-NF-kB, 4.01 z-score.
Consider “CCGATTAACATCAAATTTCCCGCTGATGTTAATCGGGTCTTGATTCGCTTGACGCTGCTG”, for which the binding signal is 3.85 z-score in the assay with GST-Ap-NF-kB RHD; 5.17 z-score in assay [1]; 4.99 z-score in the assay with GST-Co-NF-kB; 2.88 z-score in the assay with GST-Dm-Relish; 5.22 z-score in the assay with GST-Aq-NF-kB.
For “CCGATTAACATCAGGGGAGTATATGATGTTAATCGGGTCTTGATTCGCTTGACGCTGCTG”, in that order: 4.78 z-score, 3.81 z-score, 4.7 z-score, 2.18 z-score and 3.95 z-score.

The values above are taken from publication PMC5700166.
